About 79,000 compounds went through this panel and 15% of them were active in at least one assay; those are over-represented in the sample as a whole. A number with no mark means an inactive call. Activity calls are given as the source filed them. Cut-off read from the data, not from the text of the source: active = growth inhibition above about 70%; inactive = the rest.
Tests used:
[1] = NCI Yeast Anticancer Drug Screen. Data for the rad50 strain (AID 155);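 note: 0% = growth of vehicle-only cultures of the same strain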; conditions: S. cerevisiae rad50 strain growth inhibition; at 50.0 µM; stronger effect = higher value
Summary of the method: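 Relative growth inhibition (compound vs vehicle) was measured in yeast with a defined repair-gene alteration.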

[2] = NCI Yeast Anticancer Drug Screen. Data for the mec2-1 strain (AID 157); conditions: S. cerevisiae mec2-1 strain, at 50.0 µM, stronger effect = higher value
Summary of the method: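 Compounds were applied to mec2-1 yeast cells. Their growth was then compared with that of vehicle-treated cultures to give growth inhibition.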

[3] = NCI Yeast Anticancer Drug Screen. Data for the sgs1 mgt1 strain (AID 161);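 note: 0% = growth of cultures given vehicle only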; conditions: S. cerevisiae sgs1 mgt1 strain, at 50.0 µM, stronger effect = higher value
Summary of the method: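 Percent growth inhibition was derived by comparing compound-exposed mutant yeast with vehicle-exposed cultures. The strain carries alterations in DNA damage repair.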

[4] = NCI Yeast Anticancer Drug Screen. Data for the cln2 rad14 strain (AID 165);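 note: 0% = growth equal to vehicle treated cultures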; conditions: S. cerevisiae cln2 rad14 strain, at 50.0 µM, stronger effect = higher value
Summary of the method: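 Strain: cln2 rad14 yeast, altered in cell cycle control and DNA damage repair. Read-out: growth inhibition vs vehicle.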

[5] = NCI Yeast Anticancer Drug Screen. Data for the bub3 strain (AID 167); conditions: S. cerevisiae bub3 mutant strain, at 50.0 µM, stronger effect = higher value
Summary of the method: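 Screening used yeast with an engineered genetic alteration affecting cell cycle control. Compound-exposed cultures were compared with vehicle cultures, and reduced growth was taken as inhibition.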

[6] = NCI Yeast Anticancer Drug Screen. Data for the mlh1 rad18 strain (AID 175); conditions: S. cerevisiae mlh1 rad18 strain growth inhibition; at 50.0 µM; stronger effect = higher value
Summary of the method: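 A repair-deficient yeast strain is exposed to test compound, and growth is scored relative to vehicle-treated controls.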

| Compound | growth inhibition [1] | growth inhibition [2] | growth inhibition [3] | growth inhibition [4] | growth inhibition [5] | growth inhibition [6] |
| --- | --- | --- | --- | --- | --- | --- |
| CCOC(=O)NC(=O)c1cn(CCSCCOC(=O)NCCCCCCNC(=O)OCCSCCn2cc(C(=O)NC(=O)OCC)c(=O)[nH]c2=O)c(=O)[nH]c1=O | 28.7% | 20.6% | 11.9% | 12.9% | -51.2% | 23.2% |
| c1ccc2c(c1)ncc1cc3c(cc12)[nH]c1ccccc13 | 40.9% | 7.5% | 16.6% | -11.1% | -10.4% | 26.6% |
| O=C(NCCCBr)Nc1cccc2c1CCCC2 | -7.45% | 5.9% | 2.5% | -31.5% | -20.9% | -21.1% |
| CC(NC(=O)C(Cc1ccc(OC(=O)c2ccccc2)cc1)NC(=O)OC(C)(C)C)C(=O)NCC(=O)NC(Cc1ccccc1)NC(=O)OCc1ccccc1 (centres undefined) | -11.7% | -24.6% | -27.7% | 7.35% | -25.4% | -8.95% |
| CCCCCC1CCC(O)CC1 (centres undefined) | 16.1% | 6.55% | 21.1% | -61.4% | 4.2% | -7.55% |
| C=C(CN(C)C)c1ccccn1 | -11.9% | -5.45% | -2.3% | -16.8% | -13.3% | -17.6% |
| CC1(C)OC2(C)CCC1C1C2N1C(=O)Nc1cccc(Cl)c1 (centres undefined) | -4.05% | -13.8% | -2.25% | -2.45% | -7.9% | -18.5% |
| N#CNC1=NC(N)C(c2nc3ccccc3[nH]2)=C(CCCC(=O)Nc2cccc([N+](=O)[O-])c2)N1 (centres undefined) | 17.1% | 17.1% | 5.45% | 25.9% | 35.9% | 5.65% |
| C=C(C)C(=O)Nc1ccc2nn(-c3ccccc3O)nc2c1 | -24.9% | -25.4% | 1.75% | 8.15% | -14.2% | 5.3% |
| CC[O-].CC[O-].O=Nc1ccc2cc([O-])ccc2c1.O=Nc1ccc2cc([O-])ccc2c1.[Ti+4] | 34.9% | 44.9% | 59.5% | 45% | 52.6% | 15.9% |
| CC/C(=N\N=C(/CC)c1ccc[nH]1)c1ccc[nH]1 | 36.8% | -23.8% | 10.2% | 5.9% | 23.3% | 9.25% |
| CCn1c2ccccc2c2cc(N)c(N=Nc3ccc(-c4ccc(N)c(OC)c4)cc3OC)cc21 | 31.4% | 0.65% | 27.6% | 28.8% | -4% | 29.8% |
| CN(C)c1ccc(N=Cc2ccc(O)cc2)cc1 | 10.9% | 0.55% | -4.6% | 2% | 2.9% | 7% |
| CCCC(=O)OCCCCC1CCCO1 (centres undefined) | 13.2% | 3.6% | 8.75% | 14% | 5.45% | 11.6% |
| COC(=O)C1=C(C)N(NC(N)=O)C2(N)N(NC(N)=O)C(C)=C(C(=O)OC)C12C#N (centres undefined) | -23.5% | -11.6% | -44.6% | 5.8% | 2.55% | -16.4% |
| O=C(COc1ccccc1[N+](=O)[O-])Nc1cccnc1 | -18.9% | -10.8% | -12.3% | -9.25% | -3.25% | 8.25% |
| CC(=O)OCC(=O)[C@@]1(O)CC[C@H]2[C@@H]3C[C@@H](C)[C@@]4(O)CC5(CC[C@]4(C)[C@H]3[C@@H](O)C[C@@]21C)OCC(C)(C)CO5 | 0.35% | 16.2% | 27.1% | 28.6% | -6.2% | -11.2% |
| C=C1CCCCCCCCCCC1S(=O)c1ccccc1 (centres undefined) | 14.5% | 14.3% | 4.15% | -6.6% | -5.4% | 31.5% |
| CCC(=O)Nc1cccc2ccccc12 | 5.1% | -12.7% | -10.9% | -92.4% | -5.95% | -3.1% |
| O=C(c1ccccc1)c1ccc(C(=O)c2ccccc2)cc1 | -0.35% | -1.85% | -19.2% | -6.15% | -9.35% | -19.3% |

| Compound | growth inhibition [1] | growth inhibition [2] | growth inhibition [3] | growth inhibition [4] | growth inhibition [5] | growth inhibition [6] |
| --- | --- | --- | --- | --- | --- | --- |
| Cc1cccc2nnc(CCCc3nnc4cccc(C)n34)n12 | -0.85% | 1.85% | -22.1% | -34.4% | -8.8% | -6.3% |
| CC(C)=C1CC(C)(C)N=C1CCN1CCOCC1 | -12.3% | -20.6% | -12.5% | -6% | -11.3% | -24.6% |
| O=c1c2cc([N+](=O)[O-])ccc2[nH]n1Cc1ccccc1Cl | -0.1% | 12.3% | -3.8% | 14.9% | 6.6% | -4.45% |
| CC(=O)C1=C(O)/C(=C/c2ccccc2)NC1=O | 8.05% | 5.15% | -6.3% | -35.5% | -13.2% | -3.2% |
| Nc1cccc2c1C(=O)c1c(N)cccc1C2=O | 99.3% (active) | 99.4% (active) | 94.7% (active) | 98.7% (active) | 99.2% (active) | 99.1% (active) |
| COC(=O)CC1NC(=O)[C@]1(C)[C@H](C)O (some centres undefined) | -37.1% | -16.2% | -33% | -14.3% | -48.4% | -48.9% |
| O=C1c2c(Cl)cccc2C(c2ccccc2)c2cccc(Cl)c21 | 29% | -4.15% | -1.55% | -11.5% | 7.35% | 23.2% |
| O=C(O)CCCc1ccc2sc3ccccc3c2c1 | 47.4% | 32.6% | 27.6% | 50.5% | 24.9% | 76.8% (active) |
| CN(C)c1ccc([N+](=O)[O-])cc1 | -76.2% | -24% | -61.6% | -43.1% | -9.2% | -57.4% |
| NCCCN=c1ccc2c3c1c(O)c1c(O)ccc(=O)c1c3[nH]n2CCNCCO | 89.1% (active) | 35.1% | 33.3% | 17.9% | 28.6% | 36.2% |
| O=[N+]([O-])/C(C(Cl)=C(Cl)Cl)=C(/Cl)Sc1ccccc1 | 91.8% (active) | 92.1% (active) | 85.7% (active) | 89.8% (active) | 89.1% (active) | 91.4% (active) |
| CN1CCCC2[C@@H]3CCC4=C(O)C(=O)CC[C@]4(C)C3CC[C@@]21C (some centres undefined) | 9.05% | -6.05% | -4% | 22.1% | 0.85% | 18.4% |
| CC(C)CC(N)C(=O)NC(Cc1cc2ccccc2[nH]1)C(=O)O (centres undefined) | 2.4% | -6.25% | 7.3% | -17.9% | 5.2% | -0.4% |
| CC(=O)NNc1nc(C)c(C(=O)NNC(=O)C(=O)Nc2c(C)cccc2C(C)(C)C)s1 | 26.6% | 20.2% | 13.2% | 32.5% | 24.9% | 20.9% |
| O=C(N/N=C/c1ccccc1[O-])c1ccccc1O.O=C(N/N=C/c1ccccc1[O-])c1ccccc1O.[Fe+2] | 6.45% | -10.1% | -1.5% | 19.3% | -19.6% | 9.5% |
| O=C(NC1CCCCC1)N(C(=O)C(F)(F)F)C1CCCCC1 | 9.05% | 3.6% | -5.15% | 9.8% | -2.4% | 14.7% |
| CCC(CC)=NNc1ccc([N+](=O)[O-])cc1[N+](=O)[O-] | -2.45% | -11.4% | -13.6% | -51.1% | 0.75% | -9.85% |
| FC(F)(F)c1cccc(-c2nc3nc(Cl)c(Cl)nc3[nH]2)c1 | 15.1% | -2% | -5.7% | -15.7% | 18.4% | 26.3% |
| CNC(=O)c1ccccc1N=NN(C)C | -0.65% | 19.4% | 4.05% | 13.7% | 15.7% | 40.5% |
